From PubChem BioAssay (EPA / NIEHS)
Active and inactive are the calls of the source. The calls were made as follows: active = hit-call score of the fitted dose curve at least 0.9, where 1 is the maximum; inactive = score below 0.9.

Assays:
[1] = ATG_E_Box_CIS: Attagene CIS-FACTORIAL HepG2 Assay for human Enhancer Box (E-box) (AID 2282936); conditions: HepG2 E-box cis-reporter transcription, actives raise or lower the signal
In short: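 First, HepG2 cells receive multiple cis-regulated reporter constructs by transient transfection. Next, chemicals are applied for 24 h. Finally, reporter mRNA is quantified via RT-PCR and capillary electrophoresis, with DMSO as baseline.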

[2] = ATG_M_61_CIS: Attagene CIS-FACTORIAL HepG2 Assay for M61 Transcription Factor (Internal Marker) (AID 2282937); conditions: HepG2 Attagene CIS-FACTORIAL M61 internal marker reporter; actives raise or lower the signal
In short: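 Fluorescence from labelled cDNA fragments, separated by capillary electrophoresis, quantifies reporter induction. HepG2 cells bearing transiently transfected cis-promoter MRTUs were incubated with test chemical for 24 h; DMSO defined baseline for gain/loss fitting.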

[3] = ATG_EGR_CIS: Attagene CIS-FACTORIAL HepG2 Assay for human Early Growth Response 1 (EGR1) (AID 2282938); conditions: HepG2 Attagene CIS-FACTORIAL EGR reporter mRNA; actives raise or lower the signal
In short: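 Cell-based multiplex transcription assay: HepG2 carrying transfected cis-element reporter units, 24 h chemical treatment. Fluorescence from capillary electrophoresis of RT-PCR products gives mRNA levels; fitting is bidirectional relative to DMSO.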

[4] = ATG_M_19_CIS: Attagene CIS-FACTORIAL HepG2 Assay for M19 Transcription Factor (Internal Marker) (AID 2282939); conditions: HepG2 Attagene CIS-FACTORIAL M19 internal marker reporter; actives raise or lower the signal
In short: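 Chemical-treated HepG2 (24 h) with MRTU constructs; reporter transcripts detected by fluorescent RT-PCR fragment analysis on capillary electrophoresis. Internal background marker, DMSO as baseline.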

[5] = ATG_ERE_CIS: Attagene CIS-FACTORIAL HepG2 Assay for Estrogen Response Element (ERE) (AID 2282940); conditions: HepG2 ERE cis-reporter, Attagene RNA transcript; actives raise or lower the signal
In short: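 Human liver cells (HepG2) bearing transiently transfected, promoter-regulated reporter units were exposed 24 h. Reporter mRNA induction was detected by capillary electrophoresis of labelled RT-PCR products and fitted bidirectionally to DMSO.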

[6] = ATG_Ets_CIS: Attagene CIS-FACTORIAL HepG2 Assay for human Erythroblast Transformation Specific (ETS) (AID 2282941); conditions: HepG2 ETS cis-reporter transcription, actives raise or lower the signal
In short: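 After transient cis-reporter transfection, HepG2 cells receive test chemical for 24 h. Reporter mRNA levels, measured by RT-PCR and capillary electrophoresis fluorescence, are analysed bidirectionally relative to the DMSO baseline.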

[7] = target: Hepatocyte nuclear factor 3-beta (Homo sapiens) (UniProt Q9Y261); assay: ATG_FoxA2_CIS: Attagene CIS-FACTORIAL HepG2 Assay for human Forkhead box A2 (FOXA2) (AID 2282942); conditions: HepG2 cis-reporter transcription factor activity, 24 h; actives raise or lower the signal
In short: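 In transiently transfected human HepG2 cells, promoter-driven reporter mRNA levels after 24 h chemical exposure are determined via RT-PCR with capillary electrophoresis. DMSO serves as baseline for bidirectional fitting.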

[8] = ATG_FoxO_CIS: Attagene CIS-FACTORIAL HepG2 Assay for human Forkhead box O (FoxO) (AID 2282943); conditions: HepG2 Attagene cis-reporter, FoxO element, mRNA; actives raise or lower the signal
In short: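 HepG2 cells transiently transfected with cis-element-driven reporter units report endogenous FoxO activity. After 24 h chemical exposure, reporter mRNA quantified by RT-PCR, fluorescent labeling, HpaI digestion and capillary electrophoresis; bidirectional fit versus DMSO.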

[9] = ATG_GATA_CIS: Attagene CIS-FACTORIAL HepG2 Assay for human GATA Binding Protein (AID 2282944); conditions: HepG2 GATA cis-element reporter, Attagene multiplex mRNA; actives raise or lower the signal
In short: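 Transfected cis-reporter HepG2 cells were treated with chemicals for 24 hours. Total RNA was then converted to cDNA, amplified with reporter-specific primers and analysed by fluorescent capillary electrophoresis, using DMSO-treated wells as baseline.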

[10] = ATG_GLI_CIS: Attagene CIS-FACTORIAL HepG2 Assay for human Zinc Finger Protein GLI1 (AID 2282945); conditions: HepG2, Attagene cis-factorial reporter mRNA, GLI element; actives raise or lower the signal
In short: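 Transiently transfected HepG2 cells report endogenous transcription factor activity via cis-element-driven reporter units. After 24 h compound exposure, reporter mRNA was measured by RT-PCR with capillary electrophoresis; bidirectional fitting against DMSO baseline.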

[11] = ATG_ISRE_CIS: Attagene CIS-FACTORIAL HepG2 Assay for human Interferon Regulatory Factor 1 (IRF1) binding to an Interferon-Stimulated Response Element (ISRE) (AID 2282948); conditions: HepG2 ISRE cis-reporter (Attagene), mRNA transcription readout; actives raise or lower the signal
In short: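 Quantitation relies on labelled RT-PCR fragments separated by capillary electrophoresis. Human HepG2 cells bearing cis-promoter reporter constructs were treated 24 h; DMSO served as baseline for bidirectional fitting.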

[12] = ATG_M_32_CIS: Attagene CIS-FACTORIAL HepG2 Assay for M32 Transcription Factor (Internal Marker) (AID 2282949); conditions: HepG2 Attagene cis-factorial M32 reporter, mRNA; actives raise or lower the signal;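 also: background control marker of the multiplexed CIS panel rather than a real target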
In short: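 Following 24 h chemical exposure of HepG2 cells transiently expressing cis-promoter reporter constructs, reporter transcript levels were determined by RT-PCR with fluorescent labelling and capillary electrophoresis, then fitted bidirectionally against DMSO.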

[13] = ATG_M_06_CIS: Attagene CIS-FACTORIAL HepG2 Assay for M06 Transcription Factor (Internal Marker) (AID 2282950); conditions: HepG2 Attagene CIS-FACTORIAL M06 internal marker reporter; actives raise or lower the signal
In short: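 Cells (HepG2, transiently carrying cis-driven reporter units) receive chemical for 24 h before RNA isolation. Reporter cDNA is PCR-amplified, FAM-labelled by primer extension, HpaI-digested and sized on a capillary analyser.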

[14] = target: Hypoxia-inducible factor 1-alpha (Homo sapiens) (UniProt Q16665); assay: ATG_HIF1a_CIS: Attagene CIS-FACTORIAL HepG2 Assay for human Hypoxia Inducible Factor 1 (HIF1A) (AID 2282951); conditions: HepG2 Attagene cis-factorial HIF1a reporter transcription; actives raise or lower the signal
In short: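 In this multiplexed cell assay, HepG2 cells bearing transfected cis reporters are dosed for 24 h and reporter mRNA is read by RT-PCR plus capillary electrophoresis; signal increases and decreases are both scored against DMSO.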

[15] = target: Hepatocyte nuclear factor 6 (Homo sapiens) (UniProt Q9UBC0); assay: ATG_HNF6_CIS: Attagene CIS-FACTORIAL HepG2 Assay for human Hepatocyte Nuclear Factor 6 (HNF6) (AID 2282952); conditions: HepG2 Attagene cis-factorial HNF6 reporter transcription; actives raise or lower the signal
In short: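 Cells are HepG2 carrying transiently transfected cis-promoter reporter units. Treatment lasts 24 h, after which reporter transcripts are reverse-transcribed, amplified, FAM-labelled and sized by capillary electrophoresis. DMSO serves as baseline.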

[16] = ATG_MRE_CIS: Attagene CIS-FACTORIAL HepG2 Assay for human Metal Responsive Element (MRE) (AID 2282954); conditions: HepG2 MRE cis-reporter transcription, Attagene multiplex; actives raise or lower the signal
In short: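 Fluorescent reporter fragments separated by capillary electrophoresis give mRNA induction for the MRE unit after 24 h treatment of transfected HepG2 cells. Endogenous transcription-factor activity is read; DMSO serves as negative control and baseline.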

[17] = ATG_PBREM_CIS: Attagene CIS-FACTORIAL HepG2 Assay for human Phenobarbital-responsive Enhancer Module (PBREM) (AID 2282955); conditions: HepG2 PBREM cis-reporter, Attagene multiplexed transcription; actives raise or lower the signal
In short: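 After a 24 h incubation with test chemical, transfected HepG2 cells yield total RNA; reporter-specific RT-PCR products are fluorescently labelled, HpaI-digested and resolved by capillary electrophoresis against ROX size standards.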

[18] = ATG_GRE_CIS: Attagene CIS-FACTORIAL HepG2 Assay for human Glucocorticoid Response Elements (GRE) (AID 2282947); conditions: HepG2 GRE cis-reporter, Attagene multiplex mRNA; actives raise or lower the signal
In short: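 Endogenous transcription factor activity is read through cis-element reporter constructs transiently transfected into HepG2 cells. After 24 h treatment, labelled RT-PCR products are resolved by capillary electrophoresis; DMSO sets baseline for bidirectional curve fitting.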

[19] = target: Heat shock factor protein 1 (Homo sapiens) (UniProt Q00613); assay: ATG_HSE_CIS: Attagene CIS-FACTORIAL HepG2 Assay for human Heat Shock Transcription Factor 1 (HSE) (AID 2282953); conditions: HepG2 HSE cis-reporter, Attagene RNA transcription; actives raise or lower the signal
In short: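 Liver-derived HepG2 cells carry transiently introduced multiple reporter units governed by cis promoters. Reporter RNA measured 24 h post-dose through reverse transcription, PCR amplification, fluorescent labelling and capillary electrophoresis, normalised to DMSO.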

[20] = target: Bile acid receptor (Homo sapiens) (UniProt Q96RI1); assay: ATG_IR1_CIS: Attagene CIS-FACTORIAL HepG2 Assay for human Nuclear Receptor Subfamily 1 Group H Member 4 (NR1H4), IR1 submotif (AID 2282946); conditions: IR1 reporter transcription, actives raise or lower the signal
In short: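 HepG2 cells transiently transfected with multiple cis-promoter-driven reporter units to measure endogenous transcription factor activity; 24 h exposure. Reporter mRNA read by RT-PCR, FAM labelling, HpaI digestion and capillary electrophoresis. Bidirectional fit versus DMSO.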

Measured: AC50

Sequence of Heat shock factor protein 1 (Homo sapiens) (Q00613 whole entry, looked up): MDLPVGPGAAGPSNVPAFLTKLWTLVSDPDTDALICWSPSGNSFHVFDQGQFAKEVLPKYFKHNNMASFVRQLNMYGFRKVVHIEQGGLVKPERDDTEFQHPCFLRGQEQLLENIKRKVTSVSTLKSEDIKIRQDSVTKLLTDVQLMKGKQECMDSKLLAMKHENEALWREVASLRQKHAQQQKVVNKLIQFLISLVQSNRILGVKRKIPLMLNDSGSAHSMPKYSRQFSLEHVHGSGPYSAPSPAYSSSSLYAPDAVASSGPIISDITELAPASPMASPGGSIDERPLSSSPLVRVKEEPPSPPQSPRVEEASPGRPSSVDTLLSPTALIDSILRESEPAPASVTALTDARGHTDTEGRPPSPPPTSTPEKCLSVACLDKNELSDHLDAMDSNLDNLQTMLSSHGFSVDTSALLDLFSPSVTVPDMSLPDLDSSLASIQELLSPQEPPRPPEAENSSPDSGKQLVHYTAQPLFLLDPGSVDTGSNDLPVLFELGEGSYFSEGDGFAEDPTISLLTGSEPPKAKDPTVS
Sequence of Hepatocyte nuclear factor 3-beta (Homo sapiens) (Q9Y261 whole entry, looked up): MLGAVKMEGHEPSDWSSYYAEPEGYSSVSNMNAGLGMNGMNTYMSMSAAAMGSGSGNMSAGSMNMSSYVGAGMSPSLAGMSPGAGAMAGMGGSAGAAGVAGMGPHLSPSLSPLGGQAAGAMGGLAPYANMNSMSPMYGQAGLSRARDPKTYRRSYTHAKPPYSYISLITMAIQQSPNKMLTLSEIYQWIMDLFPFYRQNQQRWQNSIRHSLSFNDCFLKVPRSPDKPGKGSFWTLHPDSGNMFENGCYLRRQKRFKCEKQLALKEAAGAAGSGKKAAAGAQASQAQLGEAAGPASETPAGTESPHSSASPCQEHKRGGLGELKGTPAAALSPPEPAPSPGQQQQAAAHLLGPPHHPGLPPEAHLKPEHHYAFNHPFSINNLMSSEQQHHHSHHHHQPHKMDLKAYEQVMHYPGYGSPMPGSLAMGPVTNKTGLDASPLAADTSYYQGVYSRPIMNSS
Sequence of Hypoxia-inducible factor 1-alpha (Homo sapiens) (Q16665 whole entry, looked up): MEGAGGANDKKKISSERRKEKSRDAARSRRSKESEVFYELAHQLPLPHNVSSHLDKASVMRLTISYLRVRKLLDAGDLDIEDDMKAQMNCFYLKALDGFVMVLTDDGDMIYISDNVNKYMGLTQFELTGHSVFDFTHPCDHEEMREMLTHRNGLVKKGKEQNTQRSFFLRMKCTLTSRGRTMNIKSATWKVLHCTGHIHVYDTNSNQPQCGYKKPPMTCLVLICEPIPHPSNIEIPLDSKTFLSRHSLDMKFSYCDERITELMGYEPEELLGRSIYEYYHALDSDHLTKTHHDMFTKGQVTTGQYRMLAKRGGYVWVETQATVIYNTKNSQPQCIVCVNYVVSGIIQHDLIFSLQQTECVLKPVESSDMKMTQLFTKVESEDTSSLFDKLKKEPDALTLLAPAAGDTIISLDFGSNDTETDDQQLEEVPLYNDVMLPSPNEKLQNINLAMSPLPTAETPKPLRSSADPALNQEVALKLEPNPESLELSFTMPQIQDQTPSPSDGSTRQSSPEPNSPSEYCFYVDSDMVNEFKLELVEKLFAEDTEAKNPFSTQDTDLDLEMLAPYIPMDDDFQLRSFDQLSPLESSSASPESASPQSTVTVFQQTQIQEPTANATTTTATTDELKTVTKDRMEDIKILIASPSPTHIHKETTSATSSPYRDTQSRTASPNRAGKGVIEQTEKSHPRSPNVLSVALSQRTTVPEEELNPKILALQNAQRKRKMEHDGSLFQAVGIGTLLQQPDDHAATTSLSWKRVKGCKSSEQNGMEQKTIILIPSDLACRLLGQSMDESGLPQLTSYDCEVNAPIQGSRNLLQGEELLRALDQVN
Sequence of Hepatocyte nuclear factor 6 (Homo sapiens) (Q9UBC0 whole entry, looked up): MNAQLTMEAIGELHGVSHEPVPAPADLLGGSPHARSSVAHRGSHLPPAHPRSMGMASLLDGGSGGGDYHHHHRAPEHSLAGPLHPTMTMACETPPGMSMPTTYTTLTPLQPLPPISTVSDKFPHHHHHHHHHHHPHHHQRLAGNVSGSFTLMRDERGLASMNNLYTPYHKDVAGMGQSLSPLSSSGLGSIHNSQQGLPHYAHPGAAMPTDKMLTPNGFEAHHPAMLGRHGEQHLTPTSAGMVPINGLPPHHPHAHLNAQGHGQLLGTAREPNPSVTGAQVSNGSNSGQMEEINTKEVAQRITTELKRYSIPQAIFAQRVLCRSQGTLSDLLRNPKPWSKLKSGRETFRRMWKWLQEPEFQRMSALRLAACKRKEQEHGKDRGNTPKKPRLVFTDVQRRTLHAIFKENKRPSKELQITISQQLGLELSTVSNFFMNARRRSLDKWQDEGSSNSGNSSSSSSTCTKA
Sequence of Bile acid receptor (Homo sapiens) (Q96RI1 whole entry, looked up): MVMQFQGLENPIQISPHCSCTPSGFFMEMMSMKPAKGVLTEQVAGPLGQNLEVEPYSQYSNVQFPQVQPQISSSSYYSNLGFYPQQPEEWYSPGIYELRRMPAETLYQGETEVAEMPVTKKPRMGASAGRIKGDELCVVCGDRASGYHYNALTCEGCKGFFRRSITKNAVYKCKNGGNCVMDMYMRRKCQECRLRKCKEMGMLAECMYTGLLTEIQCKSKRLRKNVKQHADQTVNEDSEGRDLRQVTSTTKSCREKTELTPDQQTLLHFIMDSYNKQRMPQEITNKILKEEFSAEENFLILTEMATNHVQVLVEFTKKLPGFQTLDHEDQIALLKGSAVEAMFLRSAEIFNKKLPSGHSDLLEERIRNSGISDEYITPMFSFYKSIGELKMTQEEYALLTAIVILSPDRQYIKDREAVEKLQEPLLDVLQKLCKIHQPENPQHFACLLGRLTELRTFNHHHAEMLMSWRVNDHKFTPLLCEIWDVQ

CC(=O)c1ccccc1
inactive: [1] | [2] | [3] | [4] | [5] | [6] | [7] | [8] | [9] | [10] | [11] | [12] | [13] | [14] | [15] | [16] | [17]

OCCOCCOCCO
inactive: [1] | [2] | [3] | [4] | [5] | [6] | [7] | [8] | [9] | [10] | [18] | [11] | [12] | [13] | [15] | [19] | [16] | [17]

CCc1cccc(CC)c1N
inactive: [1] | [2] | [3] | [4] | [5] | [6] | [7] | [8] | [9] | [10] | [18] | [11] | [12] | [13] | [15] | [16] | [17]

NC(=O)N1c2ccccc2C=Cc2ccccc21
active: [5] 49.9 µM
inactive: [1] | [2] | [3] | [4] | [6] | [7] | [8] | [9] | [10] | [11] | [12] | [13] | [14] | [15] | [16] | [17]

Cn1cc[nH]c1=S
inactive: [1] | [2] | [3] | [4] | [5] | [6] | [8] | [9] | [10] | [11] | [12] | [13] | [16] | [17]

O=C(O)CO
inactive: [1] | [2] | [3] | [4] | [5] | [6] | [7] | [8] | [9] | [10] | [11] | [12] | [13] | [14] | [15] | [19] | [16] | [17]

NC(=O)NN=Cc1ccc([N+](=O)[O-])o1
active: [1] 113 µM
inactive: [2] | [3] | [4] | [5] | [6] | [7] | [8] | [9] | [10] | [18] | [11] | [12] | [13] | [15] | [16] | [17]

CCCC(CCC)C(=O)O
inactive: [1] | [2] | [3] | [4] | [5] | [6] | [8] | [9] | [10] | [18] | [11] | [12] | [13] | [14] | [16]

NNC(=O)c1ccncc1
inactive: [1] | [2] | [3] | [4] | [6] | [7] | [8] | [9] | [10] | [18] | [11] | [12] | [13] | [15] | [19] | [16] | [17]
active: [5] 26.6 µM

CCCCN1C(=O)[C@@H]([C@H](O)C2CCCCC2)NC(=O)C12CCN(Cc1ccc(Oc3ccc(C(=O)O)cc3)cc1)CC2
inactive: [1] | [2] | [3] | [4] | [5] | [6] | [7] | [8] | [9] | [10] | [12] | [13] | [15] | [19] | [17]
active: [11] 93.5 µM | [16] 75.8 µM

C=CN1CCCC1=O
inactive: [1] | [2] | [3] | [4] | [5] | [6] | [7] | [8] | [9] | [10] | [11] | [12] | [13] | [14] | [15] | [16] | [17]

CCOC(N)=O
inactive: [1] | [2] | [3] | [4] | [5] | [6] | [7] | [8] | [9] | [10] | [11] | [12] | [13] | [15] | [16]

CCCCCCCCCCCCCCO
active: [1] 129 µM | [6] 159 µM | [7] 138 µM | [9] 179 µM | [15] 177 µM
inactive: [2] | [3] | [4] | [5] | [8] | [10] | [11] | [12] | [13] | [16]

OC(CCl)CCl
inactive: [1] | [2] | [3] | [4] | [5] | [6] | [7] | [8] | [9] | [10] | [18] | [11] | [12] | [13] | [15] | [19] | [16] | [17]

O=C(N[C@H](CO)[C@H](O)c1ccc([N+](=O)[O-])cc1)C(Cl)Cl
inactive: [1] | [2] | [3] | [4] | [5] | [6] | [7] | [8] | [9] | [10] | [11] | [12] | [13] | [15] | [19] | [16] | [17]

CCN(CC)C(=S)SSC(=S)N(CC)CC
inactive: [2] | [4] | [5] | [18] | [12] | [13]
active: [1] 18.9 µM | [3] 125 µM | [6] 158 µM | [8] 152 µM | [9] 158 µM | [10] 153 µM | [20] 67.8 µM | [11] 81.3 µM | [16] 148 µM | [17] 166 µM
